# Screening results: PubChem BioAssay, National Center for Advancing Translational Sciences (NCATS)
# TDP1 block – qHTS Assay for Inhibitors of Tyrosyl-DNA Phosphodiesterase (TDP1); Potency, µM (highest dose often 130 µM), for the others: at the top dose activity change, negative = inhibition, actives largely listed as inhibitors; recombinant TDP1, AlphaScreen DNA substrate cleavage; Tyrosyl-DNA phosphodiesterase 1 (Homo sapiens), Q9NUW8; 0.28% of 350,000 active; also: % is scaled to controls: 0 for no effect and ±100 for the full control effect; nearly all actives have a fitted effect of over 40% in size
#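 Tdp1 1 nM final; 15 min RT w/ cpd; substrate 15 nM, 5 min; beads 10 ug/ml, 10 min; AlphaScreen read. Neg ctrl: no enzyme.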
# Pin1 inh – qHTS Assay to Find Inhibitors of Pin1 | Peptidyl-prolyl cis-trans isomerase NIMA-interacting 1 (Homo sapiens), Q13526 | Pin1 FP peptide displacement, HiFluor488, 10 min | Potency, µM (highest dose often 115 µM), inactives show at the top dose activity, negative = inhibition, hits mostly inhibitors | 0.009% of 390,000 active | AID 504891, 2011; active = well fitted inhibition curve with a large enough effect in the polarisation, with a control signal flat, not every such curve was filed as active; inconclusive = small, poorly fitted or top-dose-only effect, or effect the other way, or a change in a side signal; inactive = no such curve, though single readings can be large or run the other way; the % refers to the polarisation; also: % is scaled to controls: 0 for no effect and ±100 for the full control effect
# Target sequence (Q13526 whole entry, looked up): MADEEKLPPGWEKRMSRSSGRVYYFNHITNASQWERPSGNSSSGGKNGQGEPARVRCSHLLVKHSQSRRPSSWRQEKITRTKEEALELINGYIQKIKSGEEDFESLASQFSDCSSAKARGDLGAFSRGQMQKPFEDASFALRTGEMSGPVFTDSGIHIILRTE
# ASM inhibitor – Inhibitors of Secretory Acid Sphingomyelinase (S-ASM): qHTS; 0.006% of 340,000 active; placental ASM, HMU-PC fluorogenic substrate, 60 min; Potency, µM (doses to about 57.5 µM), for the others: top-dose activity change, negative = inhibition, hits mostly inhibitors; Sphingomyelin phosphodiesterase (Homo sapiens), P17405
#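 HMU-PC0 cleavage (9 uM final) by human placental ASM, 60 min at 37 °C following 10 min compound exposure at RT; stopped at pH 10, fluorescence Ex 386/Em 447 nm.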
# VDR inh – Inhibitors of the vitamin D receptor (VDR): qHTS; Vitamin D3 receptor (Homo sapiens), P11473; VDR-SRC2-3 peptide fluorescence polarization, 2 h; Potency, µM, without a hit: max response, negative = inhibition, hits mostly inhibitors; 0.93% of 400,000 active; AID 504847, 2011; also: % is scaled to controls: 0 for no effect and ±100 for the full control effect
#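 Inhibition of the VDR/SRC2-3 peptide interaction is quantified by fluorescence polarization. Compounds (23 nl, pintool) incubate with the reagents for 2 hours at ambient room temperature.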
# Tb PFK block – qHTS Assay to Find Inhibitors of T. brucei phosphofructokinase | ATP-dependent 6-phosphofructokinase (Trypanosoma brucei brucei), O15648 | T. brucei PFK, ADP-Glo luminescence | Potency, µM (series often up to 57.5 µM), inactives show at the top dose activity, negative = inhibition, most hits filed as inhibitors | 0.17% of 330,000 active | AID 485367, 2010;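 also: 0% = uninhibited 1x PFK enzyme wells and -100% = no-enzyme wells; nearly all actives have a fitted effect of over 60% in size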
#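 1.25 nM PFK with 0.5 mM F6P and 0.1 mM ATP in 0.1 M TEA pH 8.0, 5 mM MgCl2, incubated 45 min at room temperature; ADP measured by ADP-Glo luminescence; compounds titrated up to 57 uM.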
# PLK1 PBD block – qHTS for Inhibitors of PLK1-PDB (polo-like kinase 1 - polo-box domain): Primary Screen; 2.8% of 360,000 active; Potency, µM, inactives show max response, negative = inhibition, usual class: inhibitors; Plk1 PBD binding of FITC phosphopeptide, fluorescence polarization; Serine/threonine-protein kinase PLK1 (Homo sapiens), P53350; also: series mostly up to about 57 µM; % is scaled to controls: 0 for no effect and ±100 for the full control effect; nearly all actives have a fitted effect of over 65% in size
# Target sequence (P53350 whole entry, looked up, the tested form may be a part): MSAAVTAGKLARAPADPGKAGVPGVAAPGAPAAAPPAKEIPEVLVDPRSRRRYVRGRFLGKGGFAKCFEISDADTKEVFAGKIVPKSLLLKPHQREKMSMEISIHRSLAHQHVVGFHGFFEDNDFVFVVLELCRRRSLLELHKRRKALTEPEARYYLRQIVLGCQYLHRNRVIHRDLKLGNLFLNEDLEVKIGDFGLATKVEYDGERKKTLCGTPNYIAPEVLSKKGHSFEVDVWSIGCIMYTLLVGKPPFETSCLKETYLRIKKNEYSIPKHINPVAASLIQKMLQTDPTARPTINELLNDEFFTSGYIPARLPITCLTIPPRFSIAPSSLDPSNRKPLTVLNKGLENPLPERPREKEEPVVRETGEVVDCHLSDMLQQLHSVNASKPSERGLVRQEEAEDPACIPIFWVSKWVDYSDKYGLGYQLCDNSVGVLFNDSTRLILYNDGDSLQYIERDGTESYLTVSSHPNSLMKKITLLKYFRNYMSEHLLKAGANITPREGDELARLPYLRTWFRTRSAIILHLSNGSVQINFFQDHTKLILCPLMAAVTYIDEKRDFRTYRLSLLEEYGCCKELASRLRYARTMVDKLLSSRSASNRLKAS
# An asterisk follows results filed as active; i = inactive; u = inconclusive; x = no result given; ! = a repeat was not active; [ ] = dose if it differs, or a comment. Compounds with a hit are over-represented: about 3.1% of the library has one in this group of screens. Unless noted, calls follow the shape of the dose curve; as a rule, active = well fitted curve in the direction sought with a large enough effect; inconclusive = small, poorly fitted or top-dose-only effect, or another doubt; inactive = no such curve, though single readings can be large; an effect the other way counts as inactive or inconclusive. Potency is read from the fitted curve at half-maximal effect.
SMILES,TDP1 block,Pin1 inh,ASM inhibitor,VDR inh,Tb PFK block,PLK1 PBD block
O=S(=O)(Cc1ccccc1)N(O)c1ccccc1,11.9%,-0.8%,-1.6%,39.8µM*,0.0%,u
O=C(O)COc1ccc(Br)cc1/C=C1/SC(=O)N(CC(=O)N2CCCC2)C1=O,5.7%,11.1%,30.7%,u,-4.3%,-27.8%
Cc1cccc2sc(N(Cc3cccnc3)C(=O)c3cccs3)nc12,2.6%,9.9%,x,23.5%,x,x
Cc1ccc([C@@H]2CC=C(C(=O)O)[C@H](c3ccc(Br)cc3)N2S(=O)(=O)c2ccccc2C)cc1,2.0%,x,-0.4%,u,-5.5%,26.7µM*
COc1ccc(CNC(=O)CCc2c(C)nn(-c3ccc(N4CCCC4)nn3)c2C)c(OC)c1,7.1%,-4.6%,x,4.1%,x,x
COc1ccccc1OCc1ccc(C(=O)Nc2ccc(C)c(C)c2)o1,4.7%,12.0%,x,9.5%,x,x
CCOC(=O)c1cc2c(=O)c3cc(C)ccc3oc2nc1C,x,4.0%,0.1%,u,1.7%,5.32µM*
COc1ccc(N2CCN(S(=O)(=O)c3ccc4c(c3)NC(=O)C(C)S4)CC2)cc1 (stereo unspecified),5.2%,-9.1%,-13.8%,-12.2%,-5.9%,-13.2%
O=C1Nc2ccccc2SC1c1ccccc1 (stereo unspecified),x,-1.6%,-3.7%,u,-13.4%,-12.8%
COc1ccccc1NC(=O)c1c([N+](=O)[O-])cnn1C,1.41µM*,1.6%,-1.7%,-12.8%,1.9%,-14.1%
CCC(Cn1nnc2ccccc2c1=O)NC(=O)Nc1ccc(C)c(C)c1 (stereo unspecified),2.3%,0.9%,x,-5.8%,x,x
COc1ccc(OC)c(Nc2ncc3c(n2)CCN(Cc2cc(OC)c(OC)c(OC)c2)C3)c1,6.2%,1.6%,x,20.0%,x,x
CN(Cc1ccco1)c1ncnc2ccc(-c3ccccc3Cl)cc12,4.2%,-0.8%,-6.0%,50.1µM*!,-5.4%,x
CCn1c(SCC(=O)NCc2ccco2)nnc1C(C)C,-2.1%,-18.2%,5.3%,-5.3%,-1.2%,-3.0%
CCOc1ccccc1C(=O)N(Cc1ccc(N(C)C)cc1)Cc1ccco1,13.5%,-11.3%,x,4.3%,x,x
CCOc1ccc(NC(=S)Nc2ccc3nsnc3c2)cc1,-2.7%,u,-1.7%,79.4µM*,3.7%,26.7µM*
CCOc1ccccc1NC(=O)CN1C(=O)COc2ccc(S(=O)(=O)N3CCCCCC3)cc21,-2.6%,19.8%,x,-5.6%,x,x
CCOC(=O)CNC(=O)CSc1nc(-c2ccccc2)ns1,0.0%,-6.2%,0.3%,u,-14.0%,13.4µM*
O=C(/C=C/c1ccccc1)NC(NC(=S)Nc1ccc(Cl)cc1Cl)C(Cl)(Cl)Cl (stereo unspecified),4.6%,17.0%,x,u,0.0%,13.4µM*
c1ccc(-c2cccc(N3CCC4(CCNCC4)CC3)c2)cc1,x,x,x,89.1µM*,x,x
Cc1nnc(N(Cc2ccco2)C(=O)c2cccc(C#N)c2)s1,0.0%,-9.5%,-0.8%,2.1%,-7.4%,29.9µM*
COc1ccc(CNc2ncncc2-c2ccoc2)c(OC)c1,x,x,x,50.1µM*,x,x
CC(/C=N/n1c(COc2ccccc2)n[nH]c1=S)=C\c1ccco1,6.8%,25.2%,-2.2%,-18.0%,0.8%,21.2µM*
Cc1ccc(-c2nc(C(=O)NC3CCCCCC3)no2)cc1,x,3.7%,-7.9%,79.4µM*,x,9.47µM*
CCOC(=O)Cc1nnc(NC(=O)C(CC)Sc2nc(C)cc(=O)[nH]2)s1 (stereo unspecified),0.0%,-5.6%,14.4%,u,-3.4%,21.2µM*
SMILES,TDP1 block,Pin1 inh,ASM inhibitor,VDR inh,Tb PFK block,PLK1 PBD block
O=C(COc1ccc(F)cc1)N(Cc1cccc(Br)c1)C1CCS(=O)(=O)C1 (stereo unspecified),4.2%,-4.0%,i,u,0.1%,23.8µM*
O=C(CCCCCn1c(=O)c2sccc2n(Cc2ccc(Cl)cc2)c1=O)NCc1ccc2c(c1)OCO2,0.9%,-2.4%,x,89.1µM*,x,x
COC(=O)CSC1=C(C#N)C(c2ccc(Cl)cc2)C(C(=O)OC)C(=O)N1 (stereo unspecified),8.8%,-0.8%,-1.4%,-19.1%,-7.7%,26.7µM*
COc1cc(/C=C2/C(=N)N3C(=NC2=O)SN=C3S(=O)(=O)C(C)C)ccc1OS(=O)(=O)c1ccccc1,4.9%,x,x,x,-0.8%,x
Nc1nc(=S)c2ncn([C@@H]3O[C@H](CO)[C@@H](O)[C@H]3O)c2[nH]1,x,-5.0%,0.9%,-22.4%,-19.7%,21.2µM*
N/C(=N\OC(=O)c1cccs1)c1ccc(Cl)cc1,-1.3%,0.7%,-2.1%,-15.2%,2.7%,-3.3%
Cc1ccc(NC(=O)c2cc(N3C(=O)C=CC3=O)ccc2Cl)cc1C,4.2%,5.8%,-1.7%,35.5µM*,-14.0%,5.32µM*
O=C(NCc1ccc(F)cc1)c1ccc2c(Cl)c3c(nc2c1)CCCC3,5.8%,13.3%,x,-7.3%,x,x
CCc1cc2cc(C)ccc2nc1SCC(=O)N1CC(=O)Nc2ccccc21,-11.5%,33.1%,-8.1%,5.1%,3.8%,5.7%
Cc1cc(=O)oc2cc(OCc3ccc(C(=O)OCC(=O)N(C)C4CCS(=O)(=O)C4)cc3)ccc12 (stereo unspecified),-5.1%,42.6%,37.4%,-10.1%,1.3%,-0.8%
NC(=O)c1c(NC(=O)CCCn2cnc([N+](=O)[O-])n2)sc2c1CCCC2,0.0%,0.9%,-2.4%,44.7µM*,-7.9%,4.74µM*
O=c1oc2cc(O)ccc2cc1-c1ccc2c(c1)OCCO2,-8.1%,x,x,-0.9%,x,x
COc1ccc(C2Nc3ccccc3C(=O)N2Cc2ccccc2)cc1COc1ccccc1OC (stereo unspecified),2.9%,7.6%,x,x,x,x
COC(=O)C1=C(C(=O)OC)[C@@H]2N(C)c3ccc(OC)cc3[C@@]23C[C@@H](C(=O)OC)N(S(=O)(=O)c2ccc4c(c2)OCCN4C)C3=N1,12.5%[12.3 µM],x,x,x,x,x
CCOc1ccc(N=Cc2c(C)[nH]n(-c3nc4ccccc4[nH]3)c2=O)cc1,50.1µM*,u,4.4%,-10.8%,1.8%,-12.3%
O=C1CN(S(=O)(=O)c2ccc3c(c2)OCCO3)CCN1S(=O)(=O)c1c(F)cccc1F,-0.2%,-1.6%,x,x,x,x
